Source: ChEMBL document CHEMBL4513216, “Probing the Open Global Health Chemical Diversity Library for Multistage-Active Starting Points for Next-Generation Antimalarials” (ACS Infect Dis, 2020)
Out of some 69,000 compounds screened, about 8,600 (12%) showed an effect of 50% or more. Only a selection was taken, and strong results are over-represented in it overall.

tested on: Plasmodium berghei; assay: Screen against P. berghei liver stage (PbLuc), transformed with Luciferase, at 10uM; assay type: functional, HepG2; conditions: tested at 10 uM

Compound | INHIBITION [%]
CSCC(=O)NC(Cc1ccc(C)cc1)c1ccccn1 (stereo not drawn) | 21.3
COc1nn(C)c2c1CCCN(C(=O)c1cccn1C)C2 | 8.67
Cc1ncsc1C(=O)NCCSCc1cccs1 | 63.4
CCC(C)(CC(=O)OC)NCc1noc(C)n1 (stereo not drawn) | -31.9
O=S(=O)(C1CC1)N1CC[C@@H]2[C@@H]1CCN2Cc1cccs1 | 33
CN(Cc1ccncc1)C(=O)NC1CCS(=O)(=O)C1 (stereo not drawn) | -4.12
Fc1ccc(CNCC2OCCc3cn(CC4CC4)nc32)cc1 (stereo not drawn) | 46.6
CN1CCN(Cc2nnc(C3CCN(CC4CC4)CC3)n2C)CC1 | -17
Cc1ccccc1C1(CNC(=O)CCN2C(=O)CCC2=O)CC1 | 50.3
Cn1ccnc1C1CCN(C(=O)COCC(F)(F)C(F)F)CC1 | 59.1
N#Cc1ccc(CNCC2(c3ccccc3)CCOCC2)cc1 | -32.8
CN1CCCC1c1cncc(C(=O)NCc2ccccc2)n1 (stereo not drawn) | 40.6
COC[C@@]12CC[C@@H](N3CCOCC3)C[C@H]1CCN(c1ncccn1)C2 | 53.5
COc1cccc(S(=O)(=O)CCN2CCC3(CC2)OCCO3)c1 | 60
CC(C)SCC(=O)N1CCCn2nc(C(=O)Nc3ccccc3)cc2C1 | -59.9
CN(c1ncccc1CNC(=O)c1cscn1)C1CCCCC1 | 26
O=C(c1cnccn1)N1C[C@@H](OCc2ccncc2)[C@@H]2OCCC[C@@H]21 | 33
COc1ccc(Cl)cc1-n1cnc(CCNC(C)=O)c1 | 71.5
CCc1nc(C)c(-c2nccn2CC2CCCCO2)[nH]1 (stereo not drawn) | -10.2
O=C(c1ccccn1)N1CCC2(CC1)CN(c1cncnc1)C(=O)CO2 | 40.4
COc1cccc(CNCC2(COc3cccnc3)C[C@@H](O)[C@@H](O)C2)c1 (stereo partly drawn) | 46.4
COc1ccc(C2=CCN(C(=O)CN(C)CC(N)=O)CC2)cc1 | 10.8
CSc1nccc(N2CCC(NCCN3CCOCC3)CC2)n1 | 53.6
N#Cc1ccc(NC2CCN(c3ncccn3)CC2)cc1Cl | 28.7
O=S(=O)(c1c(F)cccc1F)N1CCC(Cn2cccn2)CC1 | 36.3

Compound | INHIBITION [%]
CNS(=O)(=O)c1cccc(C(C)NCc2ccc(C)o2)c1 (stereo not drawn) | 35.4
CCCc1noc(CN2CCCCC2Cn2cncn2)n1 (stereo not drawn) | 27.2
O=c1ccc(-n2ccnc2)nn1CCNS(=O)(=O)c1ccc(F)c(Cl)c1 | -1.99
O=C(CCc1nccs1)N1CCCC(n2ccnc2)C1 (stereo not drawn) | -1.14
O=C(NC1CC1)[C@@H]1CCO[C@@H]2CCN(C3CCOCC3)C[C@@H]21 | 26.8
CC(C)N(Cc1ccc(C#N)cc1)C(=O)Nc1ccccn1 | 54.3
CN(Cc1csc(-c2ccccc2)n1)Cc1ncccc1C(=O)O | 25.5
CC(C)N1c2sc(-c3ccsc3)nc2CC1C(=O)NC1CC1 (stereo not drawn) | 26.5
Fc1ccc(CNCc2cc(Br)c3c(c2)OCO3)cc1 | 78
CC(=O)N(Cc1ncc(C)o1)C1CCN(CCc2ccncc2)C1 (stereo not drawn) | 12.7
Cc1ncsc1CN1C[C@H](NC(=O)C2CCOCC2)[C@@H](C(C)C)C1 | 75.4
CC(C)C(C)N(Cc1cnc2ccccc2n1)Cc1ccco1 (stereo not drawn) | 47
COCC1CN(Cc2sccc2C)Cc2nnn(CC3CC3)c21 (stereo not drawn) | -42.9
CN(Cc1ccsc1)C(=O)CN1CCCC1Cn1cccn1 (stereo not drawn) | 63.9
COc1ncccc1CN1C[C@@H]2COC[C@]2(COCC(=O)N(C)C)C1 | -3.52
CN1C(=O)C2(NC(=O)c3ccccc3O2)c2ccccc21 (stereo not drawn) | 34
CSCCc1ccc(NC(=O)NCc2ccnc(N(C)C)c2)cc1 | 72.85
Cn1cc(C(NCCc2ccccn2)c2cccc(F)c2)cn1 (stereo not drawn) | -1.75
CNC(=O)C1Cc2ccccc2CN1C(=O)CC(C)C (stereo not drawn) | -47
Cc1ncnc2c1CCN(C(=O)c1cccnc1)CC2 | -2.17
CS(=O)(=O)N1C[C@H]2CC[C@@H](C1)N(C(=O)CCc1ccsc1)C2 | -34.8
O=C(Nc1cc(F)ccc1OCC1CCCO1)N1CCSCC1 (stereo not drawn) | 41.2
COC(=O)N1CC(C)=C(C)CN1C(=O)Nc1cccc(Cl)c1 | -28.6
CCN(CC)C(=O)[C@@H]1C[C@H](NC(=O)c2ccn(C(C)(C)C)c2)CN1C | 21.7
Cc1ccc(C(=O)Nc2nn[nH]n2)s1 | 2.61

Compound | INHIBITION [%]
CNCc1n[nH]c(=O)n1CC1CCCCC1 | 23.9
COc1cccc(CN(C)C(=O)CSc2ccc3c(c2)OCCO3)c1 | -45.8
CCn1cc(NC(=O)C(C)n2ncc(Cl)c2C)c(C(=O)NCC(C)C)n1 (stereo not drawn) | 11
COc1ccc2c(C)c(C(=O)NCCCc3csc(N)n3)oc2c1 | 43.6
c1cn2c(n1)CN(Cc1ccsc1)CC(Cn1cncn1)C2 (stereo not drawn) | 49.7
CC(C)(CNC(=O)c1ccc(Cl)o1)NC(=O)OC(C)(C)C | -60.9
COCC(=O)N1C[C@H]2CNC[C@@]2(C(=O)NCc2cccc3[nH]ccc23)C1 | 13.1
O=C(NCCCn1cncn1)N1CCCCCC1 | 20.45
Cc1ccc(CN(C)C(=O)c2cc(Cn3ccnc3C(C)C)[nH]n2)o1 | 42.3
O[C@H]1[C@H](NCCc2cnccn2)c2ccccc2C12CCNCC2 | 57.8
O=C(NC1CC1)[C@@H]1C[C@@H]2CCN(Cc3ccccc3)C[C@@H]2O1 | 47.4
COc1cccc2c1OCC(NCCc1cnn(-c3ccccc3)c1)C2 (stereo not drawn) | 77.6
CC(C)CNC(=O)c1cn(-c2ccccn2)c(=O)c2ccccc12 | 13.9
Cc1cc(S(=O)(=O)N2CCc3ccc(F)cc32)cc(C(=O)O)c1C | 61.3
COc1ccc(CCC(=O)Nc2ccc3ncn(C)c(=O)c3c2)cc1 | 22.3
CN(C)c1cc(CNC(=O)c2c(F)cccc2F)ccn1 | -7.35
c1ccc2c(Cc3nnc([C@H]4CCN(C5CCCCC5)C4)o3)c[nH]c2c1 | 8.67
Cc1ccc(-c2cn[nH]c2C2CCCN(c3nccc(N)n3)C2)cc1 (stereo not drawn) | 47.2
Cc1ccc(-c2ccc(C3CNCCO3)nc2)cc1 (stereo not drawn) | 91.6
O=C(c1ccc[nH]1)N1CCc2cc(S(=O)(=O)N3CCOCC3)ccc2C1 | 42.8
CC1CCN(CC(O)CNc2ccccn2)CC1 (stereo not drawn) | 1.62
CCOCc1nc(N2CCCC2)sc1C(=O)NCCC(=O)OCC | 2.55
CC(=O)N1CCN(C(=O)CCCc2nc(C(C)C)no2)CC1 | -8.61
